Data as given in the supplement of paper PMC10338343.
± gives the standard deviation.

These sequences were tested on MILI (PIWIL2) piRISC loaded with L1MC piRNA (26 nt) (assay: pre-steady-state target cleavage rate (min^-1); guide: L1MC piRNA 5'p-UAACUAAAUACUAUGCAAGCUGUAGG; MIWI and MILI are mouse PIWI proteins and EfPiwi is from a freshwater sponge; tags in brackets are library labels; higher = faster piRNA-guided slicing of the target). Conditions: auxiliary factor: 500 nM mouse GTSF1.
Method: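 Cleave-'n-Seq: a library of target RNAs (target site embedded in constant flanks, ACAGCATTCCGCGTTAGTGATATCCG... 5' flank; DNA-blocked outside the site) at 0.1 nM was incubated with 1 nM active mouse MILI or MIWI piRISC (synthetic 5'-monophosphorylated piRNA guide) with or without 500 nM mouse GTSF1 at 33 °C for 1 min to 16 h. Uncleaved targets were sequenced and normalised to non-target controls, and the pooled three trials were fitted to a burst-and-steady-state model to give the pre-steady-state cleavage rate (min^-1; k3 is constrained to at most 1e-4). Sequence is the target site only; target names encode pairing extent (gX:gY) and contiguous / 1-mismatch / 2-mismatch / bulge geometry. Fits with R² ≤ 0 are excluded.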
UCCUGGAUCAGCUAGCAUACUAUUUAGUUA was tested, and the “pre-steady-state target cleavage rate” value was 0.0859 ± 0.012. With UCCUGGUACAGCUUGCAUAGUAAUUUAGUUA the “pre-steady-state target cleavage rate” value was 0.186 ± 0.025. In the case of UCCUGGAUGAGCUUGCAUAGUAUUUGGUUA, the “pre-steady-state target cleavage rate” value is reported as 0.203 ± 0.025. With UCCUGGAACAGGUUGCAUAGUAAUUAGUUA the “pre-steady-state target cleavage rate” value was 0.206 ± 0.017. UCCUGCUACUGGUUGCAUAGUAUUUAGUUA was tested, and the “pre-steady-state target cleavage rate” value was 0.251 ± 0.018. For UCCUGGAACAGCAUGCAUAGUAUUUAGUAA, the “pre-steady-state target cleavage rate” value was 0.214 ± 0.019. In the case of UCCUGGAACAGCUAGCAUAGUAUAUAGUUA, the “pre-steady-state target cleavage rate” value is reported as 0.229 ± 0.026. With UCCUGGAACAGCUUGCAUAGUAUUUACUUA the “pre-steady-state target cleavage rate” value was 0.0894 ± 0.017. With UCCUGGUACAGCUUGCAUAGUUUUUACAAA the “pre-steady-state target cleavage rate” value was 0.0185 ± 0.0077. With UCCUGGAUGAGCUUGCAUAGUAUUUACGUUA the “pre-steady-state target cleavage rate” value was 0.189 ± 0.031. With UCCUGGUACAGCUUGCUUUGUAUUUAGUUA the “pre-steady-state target cleavage rate” value was 0.123 ± 0.017. For UCCUGGAUCAGCAUGCUUAGUAUUUAGUUA, the “pre-steady-state target cleavage rate” value was 0.189 ± 0.019. In the case of UCCUCCAACUGCUUGCAUAGUAUUUAGUUA, the “pre-steady-state target cleavage rate” value is reported as 0.256 ± 0.017. For UCCUGGAACAGCUUGCAUAGUAAUAAGUUA, the “pre-steady-state target cleavage rate” value was 0.103 ± 0.018. UCCUGGUACAGCUUGCAUAGUAAUUAGUUA was tested, and the “pre-steady-state target cleavage rate” value was 0.317 ± 0.034. In the case of UCCUGGAACAGCUUGCAUUGUAUUUACAAA, the “pre-steady-state target cleavage rate” value is reported as 0.00788 ± 0.0043. With UCCUGGAACAGCUUGCACUAGUAUUUAGUUA the “pre-steady-state target cleavage rate” value was 0.0388 ± 0.0091. For UCCUGGAUGUCGAAGCAUAGUAUUUAUUUA, the “pre-steady-state target cleavage rate” value was 0.0073 ± 0.0034. In the case of UCCUGGUACUCCUUGCAUAGUAUUUAGUUA, the “pre-steady-state target cleavage rate” value is reported as 0.217 ± 0.046. For UCCUGGAACAGCUUGCAUUGAAUUUAGUUA, the “pre-steady-state target cleavage rate” value was 0.0179 ± 0.006. UCCUCCUACAGCUUGCCAUAGUAUUUAGUUA was tested, and the “pre-steady-state target cleavage rate” value was 0.173 ± 0.026. UCCUCCUACAGCUUGCAUAGAAUUAAGUUA was tested, and the “pre-steady-state target cleavage rate” value was 0.127 ± 0.03. In the case of UCCUCCUACAGCUUCAUAGUAUUUAGUUA, the “pre-steady-state target cleavage rate” value is reported as 0.238 ± 0.013. In the case of UCCUGGAUGUGCUAGCUUAGUAUUUAGUUA, the “pre-steady-state target cleavage rate” value is reported as 0.0596 ± 0.0098.

Same assay, conditions: auxiliary factor: none (no GTSF1)
With UCCUGGAUCAGCUAGCAUACUAUUUAGUUA the “pre-steady-state target cleavage rate” value was 0.00444 ± 0.0019. UCCUGGUACAGCUUGCAUAGUAAUUUAGUUA was tested, and the “pre-steady-state target cleavage rate” value was 0.0129 ± 0.0045. For UCCUGGAUGAGCUUGCAUAGUAUUUGGUUA, the “pre-steady-state target cleavage rate” value was 0.00663 ± 0.0031. UCCUGGAACAGGUUGCAUAGUAAUUAGUUA was tested, and the “pre-steady-state target cleavage rate” value was 0.0075 ± 0.0018. For UCCUGCUACUGGUUGCAUAGUAUUUAGUUA, the “pre-steady-state target cleavage rate” value was 0.0113 ± 0.0029. In the case of UCCUGGAACAGCAUGCAUAGUAUUUAGUAA, the “pre-steady-state target cleavage rate” value is reported as 0.00404 ± 0.0034. In the case of UCCUGGAACAGCUAGCAUAGUAUAUAGUUA, the “pre-steady-state target cleavage rate” value is reported as 0.00524 ± 0.0027. With UCCUGGAACAGCUUGCAUAGUAUUUACUUA the “pre-steady-state target cleavage rate” value was 0.003 ± 0.0029. With UCCUGGAUGAGCUUGCAUAGUAUUUACGUUA the “pre-steady-state target cleavage rate” value was 0.00682 ± 0.0032. With UCCUGGUACAGCUUGCUUUGUAUUUAGUUA the “pre-steady-state target cleavage rate” value was 0.0068 ± 0.0025. With UCCUGGAUCAGCAUGCUUAGUAUUUAGUUA the “pre-steady-state target cleavage rate” value was 0.00777 ± 0.0024. With UCCUCCAACUGCUUGCAUAGUAUUUAGUUA the “pre-steady-state target cleavage rate” value was 0.00659 ± 0.0019. UCCUGGUACAGCUUGCAUAGUAAUUAGUUA was tested, and the “pre-steady-state target cleavage rate” value was 0.00595 ± 0.0029. UCCUCCUACAGCUUGCCAUAGUAUUUAGUUA was tested, and the “pre-steady-state target cleavage rate” value was 0.00264 ± 0.0026. In the case of UCCUCCUACAGCUUCAUAGUAUUUAGUUA, the “pre-steady-state target cleavage rate” value is reported as 0.0049 ± 0.002. For UCCUGGAUGUGCUAGCUUAGUAUUUAGUUA, the “pre-steady-state target cleavage rate” value was 0.00453 ± 0.0023.
